Our source for the max response, outcome and Potency values is PubChem BioAssay (NCATS).

For assay [1], the system named is CRL-7250. Kind of assay: Cytotoxic Profiling of Annotated Libraries Using Quantitative High-Throughput Screening (AID 1296008). Further: potency means the concentration at half of the fitted maximal effect. On max response: on the % scale 0 is the no-effect control and ±100 the full control effect. The following applies: Five cell lines viability, CellTiter-Glo ATP luminescence, 48-72 h; max response: stronger effect = lower value. The procedure, abridged: (§1)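 Cytotoxicity was measured as CellTiter-Glo ATP luminescence, read after 10 min at room temperature. Compound treatment of the cells lasted 48 or 72 hr at 37 degrees Celsius in a qHTS format.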
Background: In ATP-based viability assays light output follows the ATP content of the culture.

Assay [2] has as its system HEK293. The assay is described as above. The following applies: Five cell lines viability, CellTiter-Glo ATP luminescence, 48-72 h; max response: stronger effect = lower value. In outline: as §1
For assay [3], the system named is HaCat. The description is as above. The following applies: Five cell lines viability, CellTiter-Glo ATP luminescence, 48-72 h; max response: stronger effect = lower value. The procedure, abridged: as §1
Assay [4] relates to KB-3-1. The description is as above. The note with it: Five cell lines viability, CellTiter-Glo ATP luminescence, 48-72 h; max response: stronger effect = lower value. In outline: as §1
Assay [5] deals with HACAT. Kind of assay: qHTS assay to identify novel small-molecules to repurpose for Merkel cell carcinoma treatment (AID 1296009). The note with it: MCC and control cell lines, CellTiter-Glo viability, 72 h; series mostly up to 44.8 µM. In outline:
(§2)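 After compound transfer in DMSO, plates were kept 72 hr at 37 degree celsius. Luminescent ATP signal from CellTiter-Glo served as viability measure, normalized against DMSO and no-cell controls.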
(In general: Quantitative high-throughput screening tests each substance at several concentrations.)

Assay [6] relates to HEK293T. Described as above. The following applies: MCC and control cell lines, CellTiter-Glo viability, 72 h; at 44.8 µM (top of the series) unless noted. In outline: as §2
Assay [7] deals with NIH3T3. Kind of assay: Cytotoxic Profiling of Annotated Libraries Using Quantitative High-Throughput Screening (AID 1296008). Further: potency means the concentration at half of the fitted maximal effect. On max response: on the % scale 0 is the no-effect control and ±100 the full control effect. The following applies: Five cell lines viability, CellTiter-Glo ATP luminescence, 48-72 h; max response: stronger effect = lower value. In outline: as §1

Inconclusive results are not listed. Values without a mark were called inactive. Active and inactive are the calls of the source. The call rests on the fitted dose curve; in most records, active means well fitted inhibition curve with a large enough effect; inconclusive means small, poorly fitted or top-dose-only effect; inactive means flat fitted curve, though single readings scatter.
Further: nearly all actives have a fitted effect of over 60% in size.

With `CC(=O)OC/C=C(\C)C(CC1C(C)=C(OC(C)=O)C(=O)C2C(C)(C)C(O)CCC12C)OC(C)=O` (stereo not given), the results for the max response in assay [1] and in assay [2] were 1.57% and -0.0321%, respectively. Besides, the outcome in assay [3] and in assay [4] was inactive. The Potency entry in assay [5] is “inactive”.
As for `Cc1cccc(-c2[nH]c(Cc3cccc(C(N)=O)c3)nc2-c2ccc3nccnc3c2)n1`, the max response in assay [1] is 4.2%; in assay [4], -5.51%. Besides, the result in assay [2], in assay [3] and in assay [6] was inactive. For the same molecule, in assay [5], the Potency entry was “inactive”.
On to `CN1CCN(C(=O)c2ccc3cc(CCNc4ncnc5ccc(C#N)cc45)ccc3c2)CC1`, for which the Potency in assay [1] was 4.61 µM (active); in assay [2], 2.91 µM (active). In addition, the molecule was called inactive in assay [3]. Besides, the max response in assay [4] was -26.4%; in assay [7] it was -2.38%. In assay [5], the Potency result is “inactive”.
For `Cc1ccc(-c2c(C(=O)CF)n(CCCO)c3ncnc(N)c23)cc1`, the max response in assay [1] is -0.58%; in assay [3] it was 4.6%; in assay [4], 4.56%. Also, the molecule was called inactive in assay [2] and in assay [6].
Take `O=C(O)CCCCCC[C@H]1C(=O)NC(=O)N1CC[C@@H](O)C1CCCCC1`: the figures for the max response in assay [1], in assay [2] and in assay [7] were 3.98%, -1.93% and -5.35%, respectively. Also, the outcome in assay [3] and in assay [4] was inactive. Also, in assay [5], the Potency entry was “inactive”.
With `O=C(O[C@H]1[C@@H]2C=CO[C@@H](O[C@@H]3O[C@H](CO)[C@@H](O)[C@H](O)[C@H]3O)[C@@H]2[C@@]2(CO)O[C@@H]12)c1ccccc1`, the max response in assay [1] was -3.06%; in assay [2] it was -2.12%; in assay [7] it was -6.96%. The molecule was called inactive in assay [3] and in assay [4]. In addition, the Potency entry in assay [5] was “inactive”.
Turning to `C=C1C(OC2OCC(O)C(O)C2O)CC2C(C)(C)C(O)CCC2(C)C1CC/C(C)=C\CO` (stereo not given), the max response was -6.07% in assay [1], -24.4% in assay [2], 3.38% in assay [4] and 1.42% in assay [7]. Moreover, the molecule was classed as inactive in assay [3]. The Potency result in assay [5] was “inactive”.
